Columns and labels:
Assay in all cases: DAPPL (digital affinity profiling via proximity ligation, sequencing); 10 mM Tris-HCl pH 7.5, 50 mM NaCl, 1 mM DTT, 4% glycerol, room temperature, 30 min; GST-TFs on glutathione beads, 16-mer random dsDNA library, 0.1% formaldehyde crosslink after washing; high values mean tight binding
Conditions in all cases: protein: recombinant; tags: N-terminal GST; dsDNA, one strand shown
[1] = target: ETV1 (Homo sapiens, UniProt P50549 1-477)
How it was run: (§1)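 Each value of binding signal is a hexamer's read frequency for a factor divided by the same hexamer's frequency in the tag-only sample. Barcoded, bead-captured GST fusions of human transcription factors made in yeast were pooled with that sample and incubated with 200 nmole of a random double-stranded 16-mer DNA library in Tris/NaCl/DTT/glycerol buffer at room temperature for 30 min. Washing, 0.1% formaldehyde crosslinking, proximity ligation, PCR and Illumina NextSeq500 sequencing followed.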

[2] = target: T1, ERF (Homo sapiens, UniProt P50548 1-548)
T1 sequence: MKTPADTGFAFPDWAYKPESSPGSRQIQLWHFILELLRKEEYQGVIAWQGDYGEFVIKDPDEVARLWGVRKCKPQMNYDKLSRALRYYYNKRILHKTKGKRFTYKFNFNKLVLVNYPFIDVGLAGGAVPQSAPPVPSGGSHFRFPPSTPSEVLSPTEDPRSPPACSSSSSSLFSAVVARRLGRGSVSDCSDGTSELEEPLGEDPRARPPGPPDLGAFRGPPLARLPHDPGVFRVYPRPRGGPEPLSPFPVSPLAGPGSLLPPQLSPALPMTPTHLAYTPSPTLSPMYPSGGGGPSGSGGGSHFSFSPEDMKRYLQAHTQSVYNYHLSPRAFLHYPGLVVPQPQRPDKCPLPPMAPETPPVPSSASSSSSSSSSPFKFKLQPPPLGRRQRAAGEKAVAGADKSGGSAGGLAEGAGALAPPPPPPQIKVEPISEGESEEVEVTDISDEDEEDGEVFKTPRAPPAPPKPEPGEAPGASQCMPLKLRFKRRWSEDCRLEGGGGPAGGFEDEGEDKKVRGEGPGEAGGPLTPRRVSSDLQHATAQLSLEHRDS
How it was run: as §1

[3] = target: T2, ETV3L (Homo sapiens, UniProt Q6ZN32 1-361)
T2 sequence: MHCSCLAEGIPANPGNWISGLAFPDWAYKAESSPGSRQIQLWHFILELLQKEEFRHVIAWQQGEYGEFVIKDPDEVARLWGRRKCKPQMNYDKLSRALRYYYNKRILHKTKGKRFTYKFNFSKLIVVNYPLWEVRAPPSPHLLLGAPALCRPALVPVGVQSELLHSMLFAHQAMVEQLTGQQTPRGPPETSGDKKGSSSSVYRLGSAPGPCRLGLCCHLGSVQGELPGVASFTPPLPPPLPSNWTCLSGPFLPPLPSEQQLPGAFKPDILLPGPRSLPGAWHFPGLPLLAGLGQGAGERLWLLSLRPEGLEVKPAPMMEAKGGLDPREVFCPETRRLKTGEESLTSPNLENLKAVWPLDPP
How it was run: as §1

[4] = target: T3, ETS2 (Homo sapiens, UniProt P15036 1-469)
T3 sequence: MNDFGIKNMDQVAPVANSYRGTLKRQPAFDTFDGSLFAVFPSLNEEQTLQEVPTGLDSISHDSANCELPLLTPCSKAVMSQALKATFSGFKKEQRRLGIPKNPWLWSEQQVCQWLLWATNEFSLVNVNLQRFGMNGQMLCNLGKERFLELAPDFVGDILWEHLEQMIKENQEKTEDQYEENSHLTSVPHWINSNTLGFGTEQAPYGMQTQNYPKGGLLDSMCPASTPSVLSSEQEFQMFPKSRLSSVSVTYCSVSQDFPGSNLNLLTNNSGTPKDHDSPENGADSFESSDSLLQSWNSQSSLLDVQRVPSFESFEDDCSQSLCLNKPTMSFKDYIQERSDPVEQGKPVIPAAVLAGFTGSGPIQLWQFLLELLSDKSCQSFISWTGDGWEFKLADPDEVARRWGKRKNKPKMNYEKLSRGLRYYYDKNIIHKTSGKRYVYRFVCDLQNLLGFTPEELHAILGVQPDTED
How it was run: as §1

[5] = target: T4, SPDEF (Homo sapiens, UniProt O95238 1-335)
T4 sequence: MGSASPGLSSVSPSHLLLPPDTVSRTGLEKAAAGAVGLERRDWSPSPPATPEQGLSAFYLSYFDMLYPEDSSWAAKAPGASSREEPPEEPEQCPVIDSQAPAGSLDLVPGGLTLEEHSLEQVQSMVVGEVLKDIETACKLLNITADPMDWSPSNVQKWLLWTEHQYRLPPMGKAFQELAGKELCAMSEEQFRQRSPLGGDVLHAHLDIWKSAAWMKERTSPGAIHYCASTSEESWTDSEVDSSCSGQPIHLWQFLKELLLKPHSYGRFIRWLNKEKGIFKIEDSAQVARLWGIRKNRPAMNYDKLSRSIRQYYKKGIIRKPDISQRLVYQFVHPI
How it was run: as §1

[6] = target: T5, ETV7 (Homo sapiens, UniProt Q9Y603 1-341)
T5 sequence: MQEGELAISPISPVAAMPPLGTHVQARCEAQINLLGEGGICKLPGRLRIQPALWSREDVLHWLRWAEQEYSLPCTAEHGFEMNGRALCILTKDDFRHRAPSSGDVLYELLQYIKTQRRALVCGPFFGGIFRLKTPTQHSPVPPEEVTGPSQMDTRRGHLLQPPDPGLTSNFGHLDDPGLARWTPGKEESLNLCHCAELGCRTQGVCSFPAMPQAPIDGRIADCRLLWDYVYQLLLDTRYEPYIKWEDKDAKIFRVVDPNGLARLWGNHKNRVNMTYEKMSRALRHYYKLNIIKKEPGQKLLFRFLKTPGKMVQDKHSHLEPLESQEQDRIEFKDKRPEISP
How it was run: as §1

[7] = target: T6, ELF5 (Homo sapiens, UniProt Q9UKW6-2 1-255)
T6 sequence: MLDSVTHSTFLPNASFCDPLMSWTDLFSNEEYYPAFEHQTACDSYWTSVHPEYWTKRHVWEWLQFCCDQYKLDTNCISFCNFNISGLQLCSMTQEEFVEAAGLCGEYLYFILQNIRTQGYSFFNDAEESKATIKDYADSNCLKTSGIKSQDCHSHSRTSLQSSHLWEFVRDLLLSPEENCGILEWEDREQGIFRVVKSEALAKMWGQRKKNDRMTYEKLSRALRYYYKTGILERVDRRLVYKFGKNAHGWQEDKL
How it was run: as §1

[8] = target: T7, ETV3 (Homo sapiens, UniProt P41162-2 1-143)
T7 sequence: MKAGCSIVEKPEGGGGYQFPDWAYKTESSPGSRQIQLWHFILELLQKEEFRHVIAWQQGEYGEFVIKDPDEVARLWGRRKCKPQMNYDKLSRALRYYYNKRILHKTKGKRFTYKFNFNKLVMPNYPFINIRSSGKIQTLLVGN
How it was run: as §1

[9] = target: ETV6 (Homo sapiens, UniProt P41212 1-452)
Chain of ETV6 (P41212 whole entry): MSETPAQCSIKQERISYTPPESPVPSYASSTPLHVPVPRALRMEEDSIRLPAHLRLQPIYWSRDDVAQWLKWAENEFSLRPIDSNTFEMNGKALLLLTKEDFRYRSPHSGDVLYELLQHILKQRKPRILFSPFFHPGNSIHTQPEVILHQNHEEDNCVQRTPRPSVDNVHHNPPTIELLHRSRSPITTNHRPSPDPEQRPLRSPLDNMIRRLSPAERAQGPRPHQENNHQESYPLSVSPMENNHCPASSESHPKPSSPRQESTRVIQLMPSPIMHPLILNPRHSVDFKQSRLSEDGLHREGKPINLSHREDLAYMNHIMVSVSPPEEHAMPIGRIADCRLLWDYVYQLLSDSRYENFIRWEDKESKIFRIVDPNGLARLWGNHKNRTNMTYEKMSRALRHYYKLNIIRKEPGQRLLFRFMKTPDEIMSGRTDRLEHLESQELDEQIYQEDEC
How it was run: as §1

Chain of ETV1 (P50549 whole entry, the tested form may be a part): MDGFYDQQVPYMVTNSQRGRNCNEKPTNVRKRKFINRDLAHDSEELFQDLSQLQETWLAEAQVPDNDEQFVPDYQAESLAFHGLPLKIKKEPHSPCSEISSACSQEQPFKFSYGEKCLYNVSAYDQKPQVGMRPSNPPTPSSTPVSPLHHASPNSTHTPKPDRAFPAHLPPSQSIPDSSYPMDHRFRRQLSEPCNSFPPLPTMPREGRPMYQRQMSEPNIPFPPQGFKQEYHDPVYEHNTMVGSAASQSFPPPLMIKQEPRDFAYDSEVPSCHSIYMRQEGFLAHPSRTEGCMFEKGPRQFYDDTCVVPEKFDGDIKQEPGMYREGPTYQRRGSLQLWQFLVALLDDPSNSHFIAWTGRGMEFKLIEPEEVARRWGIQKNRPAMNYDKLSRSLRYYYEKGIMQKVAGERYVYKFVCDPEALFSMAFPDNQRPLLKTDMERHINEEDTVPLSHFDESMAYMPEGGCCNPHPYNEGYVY

**Q.** For CTGACT, which binding signal [1] is on record?
**A.** Its binding signal is 1.4 fold enrichment (6-mer frequency, TF over GST control).

**Q.** What about the binding signal [2] of the same sequence?
**A.** Its binding signal is 1.33 fold enrichment (6-mer frequency, TF over GST control).

**Q.** What about the binding signal [3] of the same sequence?
**A.** The binding signal was 1.22 fold enrichment (6-mer frequency, TF over GST control).

**Q.** What about the binding signal [4] of the same sequence?
**A.** Its binding signal is 1.42 fold enrichment (6-mer frequency, TF over GST control).

**Q.** What about the binding signal [5] of the same sequence?
**A.** The binding signal was 1.22 fold enrichment (6-mer frequency, TF over GST control).

**Q.** What about the binding signal [6] of the same sequence?
**A.** Its binding signal is 1.33 fold enrichment (6-mer frequency, TF over GST control).

**Q.** And the binding signal [7]?
**A.** Its binding signal is 1.32 fold enrichment (6-mer frequency, TF over GST control).

**Q.** And the binding signal [8]?
**A.** The binding signal was 1.28 fold enrichment (6-mer frequency, TF over GST control).

**Q.** And the binding signal [9]?
**A.** The binding signal was 1.24 fold enrichment (6-mer frequency, TF over GST control).
